According to the supplement of paper PMC4723716:
± gives the uncertainty stated by the source. In all, about 9,900 compounds were measured (“viability index relative to DMSO control”: median about 1, lowest 2% from about 0.85 on). The entries come from a sample that favours the lowest values as a whole.

Tested on: Plasmodium falciparum NF54 stage V gametocytes
Assay: viability index relative to DMSO control (fraction); higher = less gametocyte killing
Conditions: 2.5 µM, incubation time: 72 h
Outline: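 P. falciparum NF54 stage V gametocytes (serum-free medium, 0.75% gametocytemia, 1.25% hematocrit) were exposed to compound at 2.5 µM for 72 hr at 37°C under low oxygen, then stained with MitoTracker Red CMXRos and saponin for one to two hours. Red particles of 20–70 µm2 in one field per well were counted, and the viability index is that count scaled to the plate mean of solvent-only wells.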

[1] = library set: Broad Institute DOS

| SMILES | viability index [1] | viability index (library set: Broad Institute Blood Stage) |
| --- | --- | --- |
| C[C@H](CO)N1C[C@H](C)[C@H](CN(C)CC2CC2)Oc2ccc(NC(=O)CCC(F)(F)F)cc2CC1=O | 0.953 ± 0.022 |  |
| Cc1cccc(-c2ccc([C@H]3[C@H]4CN(S(=O)(=O)c5ccccc5F)CCCCN4[C@H]3CO)cc2)c1 | 0.973 ± 0.094 |  |
| Cc1cccc(-c2ccc([C@@H]3[C@@H](CO)N4CCCCN(S(=O)(=O)c5ccccc5F)C[C@H]34)cc2)c1 | 0.537 ± 0.053 |  |
| O=C(Nc1ccc(C(F)(F)F)cc1)N[C@@H]1C=C[C@@H](CC(=O)N2CCCCC2)O[C@H]1CO | 1.111 ± 0.008 |  |
| CCCN(C)C[C@H]1Oc2cc(/C=C/c3ccccc3)ccc2S(=O)(=O)N([C@H](C)CO)C[C@@H]1C | 1.02 ± 0.016 |  |
| COC(=O)C[C@H]1CC[C@@H]2[C@H](COc3ccc(NC(=O)Nc4cccc(C#N)c4)cc3C(=O)N2C)O1 | 1.1 ± 0.091 |  |
| O=C(Nc1cc(F)ccc1F)N1CCCCN2[C@H](C1)[C@H](c1ccc(C3=CCCCC3)cc1)[C@@H]2CO | 1.04 ± 0.075 |  |
| O=C(Nc1ccc(F)cc1)N1CC(=O)N2[C@@H](CO)[C@H](c3ccc(C#Cc4cccnc4)cc3)[C@@H]2C1 | 1.11 ± 0.058 |  |
| C[C@@H]1CN([C@@H](C)CO)C(=O)c2cc(NC(=O)C3CCCCC3)ccc2O[C@@H](C)CCCCO[C@H]1CN(C)C(=O)CCC(F)(F)F | 1.07 ± 0.071 |  |
| O=C(Nc1cccc(F)c1)N1CCCCN2[C@H](CO)[C@H](c3ccc(C#Cc4cccnc4)cc3)[C@H]2C1 | 0.848 ± 0.034 |  |
| Cc1noc(C)c1S(=O)(=O)N(C)C[C@H]1OCc2ccccc2-c2c(n(C)c3ccccc23)C(=O)N([C@H](C)CO)C[C@H]1C | 0.948 ± 0.025 |  |
| COc1ccc2c3c([C@@H](CO)N(Cc4ccncc4)C[C@]33CN(C3)C(=O)Nc3cccc(F)c3)n(C)c2c1 | 1 ± 0.16 |  |
| O=C(C[C@@H]1CC[C@@H]2[C@H](COC[C@@H](O)CN2C(=O)Nc2cccc(F)c2)O1)NCCCN1CCOCC1 | 1.12 ± 0.081 |  |
| C[C@@H]1CN([C@@H](C)CO)C(=O)c2ccccc2-c2ccccc2CO[C@@H]1CN(C)C(=O)[C@@H]1CCCN1C | 0.936 ± 0.093 |  |
| O=C(C1CCOCC1)N1C[C@@H]2[C@H](c3ccccc31)[C@@H](CO)N2C(=O)Cc1ccccn1 | 1.06 ± 0.053 |  |
| O=C(Nc1ccccc1F)N1CCCCN2[C@H](CO)[C@@H](c3ccc(/C=C/c4ccccc4)cc3)[C@H]2C1 | 0.859 ± 0.037 |  |
| CC(C)CC#Cc1ccc([C@H]2[C@@H](CO)N3CCCCN(C(=O)Nc4ccccc4)C[C@H]23)cc1 | 0.782 ± 0.084 |  |
| CS(=O)(=O)N1CC(=O)N2[C@@H](CO)[C@H](c3ccc(Br)cc3)[C@@H]2C1 | 1.05 ± 0.057 |  |
| C[C@H]1CN([C@@H](C)CO)C(=O)c2c(c3ccccc3n2C)-c2ccccc2CO[C@@H]1CN(C)C(=O)[C@@H](Cc1ccccc1)N(C)C | 1.07 ± 0.11 |  |
| COc1cccc(-c2ccc3n(c2=O)C[C@@H]2[C@@H](CO)[C@H](C(=O)N(C)C)[C@H]3N2C(=O)c2ccccn2)c1 | 1.04 ± 0.017 |  |

| SMILES | viability index [1] | viability index (library set: Broad Institute Blood Stage) |
| --- | --- | --- |
| O=C(C[C@@H]1C=C[C@@H](NC(=O)Nc2ccc3c(c2)OCO3)[C@@H](CO)O1)NCCCN1CCOCC1 | 1.02 ± 0.075 |  |
| CC(C)NC(=O)Nc1cccc2c1O[C@H](CN(C)C(=O)Nc1ccccc1)[C@H](C)CN([C@@H](C)CO)C2=O | 0.692 ± 0.19 |  |
| CN1C(=O)c2cc(NC(=O)c3cnccn3)ccc2OC[C@@H]2O[C@H](CC(=O)N[C@@H]3CCN(Cc4ccccc4)C3)CC[C@H]21 | 1.05 ± 0.031 |  |
| COc1ccc(S(=O)(=O)Nc2ccc3c(c2)C(=O)N([C@@H](C)CO)C[C@@H](C)[C@@H](CN(C)Cc2ccc(C(F)(F)F)cc2)OCCCC[C@H](C)O3)cc1 | 0.994 ± 0.023 |  |
| C[C@@H]1CN([C@@H](C)CO)S(=O)(=O)c2ccc(C#Cc3cccc(F)c3)cc2O[C@@H]1CN(C)S(=O)(=O)c1cn(C)cn1 | 0.9512 ± 0.0018 |  |
| COc1ccc2c3c([nH]c2c1)[C@@H](CO)N(C[C@]31CCN(CC1)S(C)(=O)=O)C(=O)NC1CCCC1 | 1.01 ± 0.02 |  |
| CCCC(=O)N1C[C@]2(CN(Cc3nccs3)C2)c2c([nH]c3cc(OC)ccc23)[C@@H]1CO | 1 ± 0.024 |  |
| COc1ccc(S(=O)(=O)N(C)C[C@@H]2OCCCC[C@H](C)Oc3ccc(NC(=O)Cc4ccccc4)cc3C(=O)N([C@@H](C)CO)C[C@H]2C)cc1 | 0.911 ± 0.17 |  |
| C[C@H](CO)N1C[C@H](C)[C@H](CN(C)S(=O)(=O)c2ccc(C(F)(F)F)cc2)OCc2ccccc2-c2c(n(C)c3ccccc23)C1=O |  | 0.693 ± 0.051 |
| CC(C)CC#Cc1ccc([C@@H]2[C@H](CO)N3CCCCN(C(=O)Nc4ccccc4)C[C@@H]23)cc1 | 0.877 ± 0.053 |  |
| COc1ccc(NC(=O)N(C)C[C@@H]2Oc3c(NC(=O)CCCCCC(=O)Nc4ccccc4N)cccc3C(=O)N([C@@H](C)CO)C[C@H]2C)cc1 | 1.07 ± 0.091 |  |
| C[C@@H]1CCCCO[C@@H](CN(C)C(=O)Nc2cccc3ccccc23)[C@H](C)CN([C@@H](C)CO)C(=O)c2cc(NC(=O)CCC(F)(F)F)ccc2O1 | 1 ± 0.061 |  |
| O=C(C[C@H]1CC[C@H]2[C@@H](COC[C@@H](O)CN2S(=O)(=O)c2ccc(F)cc2)O1)NCCN1CCCCC1 | 1.01 ± 0.12 |  |
| O=C(C[C@H]1CC[C@H]2[C@@H](COC[C@H](O)CN2Cc2nccs2)O1)N1CCC(Cc2ccccc2)CC1 | 1.03 ± 0.078 |  |
| CC(C)NC(=O)Nc1cccc2c1O[C@H](CN(C)C(=O)Nc1ccccc1)[C@@H](C)CN([C@H](C)CO)C2=O | 0.975 ± 0.13 |  |
| Cc1noc(C)c1S(=O)(=O)Nc1ccc2c(c1)C(=O)N([C@@H](C)CO)C[C@H](C)[C@@H](CN(C)C(=O)Nc1cccc3ccccc13)OCCCC[C@H](C)O2 | 0.984 ± 0.043 |  |
| Fc1cccc(-c2ccc([C@H]3[C@H]4CNC[C@@H]3N4CC3CCOCC3)cc2)c1 | 1.02 ± 0.0019 |  |
| COC(=O)c1ccc(CN2CC(=O)N3[C@H](CO)[C@@H](c4ccc(-c5cccnc5)cc4)[C@H]3C2)cc1 | 0.986 ± 0.01 |  |
| COC(=O)C[C@@H]1C[C@@H]2c3cc(NC(=O)c4ccc5c(c4)OCO5)ccc3O[C@@H]2[C@H](CO)O1 | 0.991 ± 0.033 |  |
| N#C[C@H]1[C@H](c2ccc(C#Cc3ccccc3F)cc2)[C@@H](CO)N1C(=O)c1cccnc1 | 1.02 ± 0.033 |  |
